# About 83,000 compounds went through this panel and 20% of them were active in at least one assay; those are over-represented in the sample as a whole.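 Treatment: one concentration, 48 hours, 96-well format. Scoring: percent growth, with anything below 10 considered active.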 The source made the active and inactive calls.
# System: NCI/ADR-RES ovarian
# Test: NCI-60 one-dose screen, 48 h (100 = growth as untreated, 0 = no growth, -100 = all killed)
# Details: 10 µM unless noted
row,SMILES,growth
1,N=C(N)c1ccc(-c2ccc(-c3ccco3)o2)cc1F,45.2% (inactive)
2,CCOC(=O)Cn1c(-c2nonc2NC(=O)c2ccccc2F)nc2ccccc21,55.7% (inactive)
3,CC(C)OC1OC(OC(C)C)C(OC(C)C)OC1OC(C)C (stereo not drawn),105% (inactive)
4,Cc1nn(-c2ccccc2)c2nc3c(nc12)C1=NCCN1C(c1ccc(Cl)cc1)N3 (stereo not drawn),98.6% (inactive)
5,COc1ccc(-c2ccc(-c3ccc(C(=N)N)s3)s2)cc1,-61.7% (active)
6,N=C(N)c1ccc(-c2ccc(-c3cccs3)s2)cc1F,-57.4% (active)
7,Cc1csc(N/N=C/c2ccncc2)n1,107% (inactive)
8,CCCCCCCCCCCCCCCC1=NCCN1,75.4% (inactive)
9,CCS(=O)(=O)Nc1cccc(Nc2c3cccc(C)c3nc3c(C)cccc23)c1OC,41.7% (inactive)
10,N/C(=N\O)c1ncc(-c2ccc(C(F)(F)F)cc2)c(NC2CCCCCC2)n1,-61.8% [100 µM] (active)
11,N/N=C(\C(=N\N)c1ccccc1)c1ccccc1,102% (inactive)
12,COc1cc(/C=C/c2cc(/C=C/c3ccc(O)c(OC)c3)n(C(=O)Nc3ccc(F)c(Cl)c3)n2)ccc1O,12% (inactive)
13,Cc1cc(Nc2c3ccccc3nc3ccccc23)ccc1NS(C)(=O)=O,57.7% (inactive)
14,O=C(CC(=O)c1ccccc1F)Nc1ccc([N+](=O)[O-])cc1,103% (inactive)
15,CCCCCCCCCCCC1=NC(C)(C)CN1CCO,90.3% (inactive)
16,COc1cc2ccc(C(C)=O)cc2cc1OC,103% (inactive)
17,Cc1ccccc1Nc1n[nH]c(Cc2ccccc2)n1,106% (inactive)
18,CNC1=C([N+](=O)[O-])C(c2ccccc2O)C(C#N)=C(c2cccs2)O1 (stereo not drawn),102% (inactive)
19,CCN(C(=O)CCl)C(C)(C)C(SSSC(c1ccc(Cl)cc1)C(C)(C)N(CC)C(=O)CCl)c1ccc(Cl)cc1 (stereo not drawn),89.8% (inactive)

row,SMILES,growth
1,COc1cc2c(cc1OC)-c1cc(OC)c(OC)cc1C(CN(C)C)C2 (stereo not drawn),26.9% [100 µM] (inactive)
2,CCCCOC(=O)c1cc(O)c(O)c(O)c1,74.4% (inactive)
3,FC(F)(F)c1cc(-c2nnc3n2N=C(Cl)CS3)cc(C(F)(F)F)c1,99.1% (inactive)
4,COc1cc2ncnc(Nc3ccc(S(=O)(=O)Nc4cc(C)on4)cc3)c2cc1OCCCN1CCN(c2ccc([N+](=O)[O-])cc2)CC1,106% (inactive)
5,COc1ccc(/C=N/NC(N)=S)c(OC)n1,109% (inactive)
6,O=C1c2cccc3cccc(c23)C(=O)N1CCCCCCCCCCN1C(=O)c2cccc3cccc(c23)C1=O,110% (inactive)
7,O=C1OC(/C=C/c2ccccc2)=NC/1=C/c1ccccc1[N+](=O)[O-],96.4% (inactive)
8,C=C(c1ccc(C(=O)NCCCn2ccnc2)cc1)c1cc2c(cc1C)C(C)(C)CCC2(C)C,5.05% (active)
9,O=[N+]([O-])c1ccc(Sc2nc(Cl)nc(NC3CCCC3)n2)cc1,-49.1% [100 µM] (active)
10,O=C(NCCN1CCCCC1)n1cc(-c2ccncc2)c(-c2ccc(Cl)c(O)c2)n1,95.6% (inactive)
11,CC(C)(C)c1cc(C[P+](c2ccccc2)(c2ccccc2)c2ccccc2)cc(C(C)(C)C)c1O,73.2% (inactive)
12,N#Cc1ccc(-c2ccc(-c3cccs3)o2)cc1F,72.1% (inactive)
13,Cc1cccc2nc3ccccc3c(Nc3ccc(NS(C)(=O)=O)cc3)c12,80.8% (inactive)
14,COc1cc(OC)cc(-c2ccc(-c3ccc(C(=N)N)s3)s2)c1,-58% (active)
15,C=C1C(=O)O[C@H]2[C@H]1CC/C(COC(=O)NCc1[nH]nc3ccccc13)=C\CC[C@@]1(C)O[C@@H]21,85.7% (inactive)
16,COC(=O)[C@H](Cc1cn(C)cn1)NC(=O)[C@H](CC(C)C)NC(=O)Nc1cc(C(F)(F)F)cc(C(F)(F)F)c1,-67.3% [100 µM] (active)
17,CCOC(=O)c1cc(C(=O)OCC)c(C)nc1C,110% (inactive)
18,COC(=O)[C@@H](Cc1c[nH]c2ccccc12)NC(=O)/C=C/c1ccccc1,4.17% (active)
19,CCOC(=O)C(CCCCC(NC(C)=O)(C(=O)OCC)C(=O)OCC)(NC(C)=O)C(=O)OCC,98.4% (inactive)
